Laboratory results reported in ChEMBL document CHEMBL4513216, “Probing the Open Global Health Chemical Diversity Library for Multistage-Active Starting Points for Next-Generation Antimalarials” (ACS Infect Dis, 2020).
Screen size: about 69,000 compounds; about 8,600 (12%) showed an effect of 50% or more. This excerpt belongs to a sample that is enriched for strong results.

test system: Plasmodium berghei; test: Screen against P. berghei liver stage (PbLuc), transformed with Luciferase, at 10uM; assay type: functional, HepG2; conditions: tested at 10 uM

| Compound | INHIBITION [%] |
| --- | --- |
| CCc1csc(CNc2cc(C)nc(-c3cccnc3)n2)n1 | 56.05 |
| CC1CCN(CC(=O)N(C)CCc2noc(C3CC3)n2)C1=O (centres undefined) | -22.1 |
| CCC(NC(=O)CCCNC(=O)OC)c1cc(F)ccc1F (centres undefined) | -13.6 |
| CC(C)CN1C[C@@H]2CN(c3cnccn3)C[C@@H]2C1=O | 21.3 |
| c1cnc(NC2COC3(CCN(Cc4ccoc4)CC3)C2)nc1 (centres undefined) | 3.25 |
| CCn1ccc(NC(=O)CCc2c(C)noc2C)n1 | 38.7 |
| O=C(NCCCn1ccnc1)N1CCCC1c1ccncc1 (centres undefined) | 37 |
| CCOC(=O)c1cnn(-c2cc(Oc3cc(C)ccc3C)ncn2)c1N | 18.6 |
| CO[C@H]1CCN(c2nnc(C)s2)C[C@@H]1Cc1ccccc1 | -13.7 |
| Cc1ccc(N2C[C@@H]3OCCN(CC4CC4)[C@@H]3C2)nn1 | 35.5 |
| NCC(=O)N1CCCC(c2ccnc(Nc3cnccn3)n2)C1 (centres undefined) | 18.9 |
| Cc1cccc(-c2nc(CN3CCCC3Cn3cc(C)cn3)no2)c1 (centres undefined) | 83.2 |
| COCCN(CCOC)C(=O)NC1CCCCC1 | 50.8 |
| O=C(CCN1CCc2ccccc21)N1CC(C(=O)N2CCOCC2)C1 | 25.6 |
| CNc1nc(C)c(C(=O)N2C[C@@H](C(=O)O)[C@H](C3CC3)C2)s1 | 83.8 |
| OCC1CCCN1c1cc(NCc2cccc3cccnc23)ncn1 (centres undefined) | -21.8 |
| COCC1c2c(cnn2CC2CC2)CCN1Cc1cc(C)on1 (centres undefined) | 47.1 |
| Cn1cc(N2CC3(CCN(CC4CCC4)CC3)OCC2=O)cn1 | 42.5 |
| CNC(=O)CN1CCOCC2(CN(CCC(F)(F)F)CCO2)C1 (centres undefined) | 43.9 |
| CN(CC1COc2ccccc2O1)C(=O)CCn1cncn1 (centres undefined) | 44.05 |
| CN1CCN(S(=O)(=O)c2ccccc2)Cc2cccnc21 | 14.9 |
| O=C(c1ccc(Cl)cc1)N1CCn2c(nn(-c3ccc(Cl)cc3)c2=O)C1 | 35 |
| CNc1ncc(CN(C)c2nccc(CCC(F)(F)F)n2)cn1 | 43.1 |
| Cc1cc(CN(C2CC2)C(C)C(C)C)no1 (centres undefined) | -26.1 |
| CN(Cc1ccsc1)C(=O)CN1CCCCC1Cn1cccn1 (centres undefined) | -96.9 |
| CN(C)c1cc(CNC(=O)Nc2nccs2)ccn1 | -0.219 |

| Compound | INHIBITION [%] |
| --- | --- |
| Cc1nccn1CCN(C)C(=O)C1CCN(C(=O)C2CCCC2)CC1 | 48.9 |
| CC[C@H](C)Nc1ncc(-c2ccn(C3CCN(C(C)=O)CC3)n2)cn1 | 24.8 |
| O=C(CC1CCC2(CC1)CCN(Cc1nccs1)CC2)N1CC=CC1 | 35.2 |
| CCc1nc(CSC2CCCN(c3cnn(C)c3)C2=O)cs1 (centres undefined) | 29 |
| CSCCCN1C[C@H](NC(=O)c2ccc(CO)cc2)[C@@H](C2CC2)C1 | 0.72 |
| CCn1cc(C(=O)N2CCOC(c3nc(-c4cccs4)no3)C2)cn1 (centres undefined) | 73.8 |
| Cc1cc(C)c2nc(CN3CCC(CN)C3)cc(O)c2c1 (centres undefined) | -8.75 |
| Cc1nc(C2CCCN2CCOCC2CC2)no1 (centres undefined) | -77.6 |
| N#Cc1cccnc1NCCNC(=O)N1CCCC(N2CCCC2)C1 (centres undefined) | 24.6 |
| CCN1Cc2cc(F)ccc2N(CC(O)C(F)(F)F)CCC1=O (centres undefined) | 47.2 |
| O=C1CC2(CCCC2)CC(=O)N1Cc1ncccn1 | 29.4 |
| COc1cccc(CN(C)CC2=Nc3ccccc3S(=O)(=O)N2)c1 | 69.7 |
| Cc1ccccc1C1(CNc2nnc(C)c(C)c2C#N)CCOCC1 | 17.4 |
| COc1cc(C2c3c(n[nH]c3C)N=C3COC(=O)C32)cc2c1OCO2 (centres undefined) | 58.1 |
| O=C1NCCN1CCNc1cc(-c2ccncc2)nc2ccnn12 | -4.91 |
| COc1ccccc1N1CCN(C(=O)CSC(C)C)C(C)C1 (centres undefined) | 17.6 |
| Cc1ccc2c(ccn2CCC(=O)NC[C@@H]2CCCN3CCCC[C@H]23)c1 | -3.95 |
| Cn1cc(CN2C[C@@H](N3CCCC3=O)[C@H]3OCCC[C@H]32)cn1 | 29 |
| CCCn1c(SCC(N)=O)nnc1-c1csc2c1CCCC2 | 19.8 |
| CN(Cc1cc(=O)c(O)co1)C1CCN(c2ccc(F)cc2)CC1 | 53.5 |
| Cc1cnc(N2CCC3(CC2)CC3CNC(=O)C2CCC2)nc1 (centres undefined) | 50.7 |
| CN(Cc1ccccc1)CC1(O)CCCN(CC(C)(C)C)C1=O (centres undefined) | 51.8 |
| CCOC(=O)c1sc(NC(=O)C(C)(C)C)c(C#N)c1C | -43.6 |
| O=C(c1cccc(O)c1)N1CCC2(CCN2c2ncccn2)C1 (centres undefined) | 27.7 |
| CC(C)(Oc1ccc(C(N)=O)cc1)C(=O)N(CCC#N)C1CC1 | 23.3 |
| Cc1nc(CN2CCCC(NCc3cnc(C(C)(C)C)s3)C2)no1 (centres undefined) | -19.6 |

| Compound | INHIBITION [%] |
| --- | --- |
| Cc1ccc(OCCNC(=O)C(C)n2cncn2)cc1 (centres undefined) | 8.47 |
| O=C(CC1CC1)N[C@@H]1CN(C(=O)c2ccsc2)C[C@@H]2CCCO[C@@H]21 | 63.8 |
| O=C(NCc1ccon1)c1c(F)cc(Br)cc1F | -7.83 |
| Cc1nn(CCNC(=O)c2cc(C3CC3)[nH]n2)c(C)c1Cl | -28 |
| O=C(Cc1ccc(F)cc1)N1CCn2cc(Cn3cncn3)nc2C1 | -13.2 |
| Cc1occc1C(=O)N1CCC2(CCC(C(=O)NCC3CC3)O2)CC1 (centres undefined) | -5.94 |
| CS(=O)(=O)NC[C@@H]1OC[C@H]2CN(Cc3ccsc3)CC[C@H]21 | -4.32 |
| CN(C)S(=O)(=O)N1C[C@H]2CCC[C@@]2(COCc2ccccn2)C1 | 31.9 |
| CO[C@H]1CN(C(=O)c2ccc[nH]2)[C@@H]2COC[C@H]12 | -29 |
| Cc1noc(C)c1CN1C[C@@H](N(C)Cc2ccco2)[C@H]2OCCC[C@H]21 | 20.6 |
| COC(=O)c1cccn1C1CCN(Cc2nc3ccccc3o2)CC1 | 15.6 |
| O=C(NCCCO)c1cc(-c2ccc3c(c2)CCO3)n[nH]1 | -49.2 |
| COc1ccc(-c2nc3c([nH]2)CCNC3C(=O)O)c2ccccc12 (centres undefined) | 55.4 |
| O=C(c1coc(COc2cccc3cnccc23)n1)N1CCSCC1 | 74.9 |
| COCCNc1cc(-c2ccccc2C(=O)O)c2cc[nH]c2n1 | 30.3 |
| CCc1c(C)sc2c1c(N)nc(=O)n2CCCN(C)C | -11.9 |
| COC(=O)Cn1ccc(=O)c2ccc(OC)cc21 | -20 |
| CCNC(=O)C1CCN(c2cc(-c3ccccc3F)nc3ccnn23)C1 (centres undefined) | 53.3 |
| CC(C)c1n[nH]c(C2CN(CCc3cccs3)CCO2)n1 (centres undefined) | -21.9 |
| CC(C)(C)n1nc(C(=O)NCC2(C(N)=O)CCOCC2)cc1C1CC1 | 21.7 |
| O=C(O)c1ccc(F)c(S(=O)(=O)N2CCOc3ccccc32)c1 | 32.44 |
| CCCOCCN1CCC2(CC1)CC(=O)N(Cc1cc(F)cc(F)c1)C2 | 64.1 |
| COc1cccc2c1CCCCN2C(=O)c1oc(C)nc1C | 53.7 |
| Cn1cc(CN2CCC3(CCCN(C(=O)c4cscn4)C3)C2)cn1 (centres undefined) | -68.5 |
| Cc1cc(F)cc(S(=O)(=O)Nc2noc(C)n2)c1 | 31.5 |
| O=C(CO)N1CCC(CCc2ccnc(Nc3cnccn3)c2)CC1 | 36 |

| Compound | INHIBITION [%] |
| --- | --- |
| COCCN1C[C@@H]2[C@@H](OC)CCN(Cc3cccs3)[C@@H]2C1 | 16.8 |
| CS(=O)(=O)N1CCC2(CC1)CC(NCC1CC1)c1ccccc12 (centres undefined) | 59.3 |
| CC(C(=O)N1CCn2cncc2C1)N1CCCC1 (centres undefined) | 47.9 |
| Cn1ncc2c1C(COCC1CC1)CN(S(C)(=O)=O)C2 (centres undefined) | 33.4 |
| CN(C)C(=O)CN1CCOCC2(CCN(c3ncc(F)cn3)CC2)C1 | -3.26 |
| CCn1nc(C)c(CN(CCCN(C)C)Cc2ccccn2)c1C | -37.4 |
| c1ccc(Cc2noc(CN3CCc4c(ncn4C4CC4)C3)n2)cc1 | 0.411 |
| Cc1nn(-c2ccccc2)c(C)c1CN1CCNCC1 | 40.9 |
| O=C(CN1CCCS1(=O)=O)Nc1cccc(COC2CCCCC2)c1 | 55.5 |
| CC(=O)c1c(O)n(C)c2ccc(C)cc12 | -10.5 |
| COc1ccc(OC)c(C(O)CNC(=O)Nc2ccc(F)cc2F)c1 (centres undefined) | -27 |
| N#Cc1cccc(N2CCCC(CO)(CCOc3ccccc3)C2)n1 (centres undefined) | 25.7 |
| COc1cccc(CN(Cc2ccco2)Cc2[nH]cnc2C)c1 | 87.7 |
| O=C1CCC2(CCOC2)CN1CCCOc1cccnc1 (centres undefined) | -0.897 |
| O=C(c1ccc(Cl)cc1)N1CCC(N2CCCNC2=O)CC1 | 40.8 |
| COCc1csc(NC(=O)NCc2ccccn2)n1 | -3.99 |
| CCCOCC1CCN(C(=O)c2cnc(-c3cccnc3)nc2O)C1 (centres undefined) | -27.3 |
| CN(C)CC(=O)N1Cc2cc(N(C)C)ccc2C1c1cnco1 (centres undefined) | 33.4 |
| CC(C)Nc1ncnc2c1CCN(C(=O)c1ccccc1F)CC2 | 32.2 |
| Cc1nc(N(C)C)ncc1C(=O)N[C@H]1Cc2ccccc2[C@@H]1N | 2.7 |
| CCn1cc(CN2CCCN(C(=O)CCc3ccncc3)CC2)cn1 | 31 |
| CC(C)n1ccc(C(=O)OCC2CC(=O)N(Cc3ccccc3)C2)n1 (centres undefined) | 1.74 |
| COCc1cc(N(C)Cc2ncnn2C)nc(C(C)(C)C)n1 | 50.8 |
| CCc1nc(CN(C)C2CCN(Cc3nnc(C4CCC4)o3)C2)no1 (centres undefined) | 21.5 |
| COCc1cn(C2CCN(CCC(C)c3ccccc3)CC2)nn1 (centres undefined) | 55.7 |
| c1cnc2ccc(C[C@@H]3CC[C@H](CN4CCCOCC4)O3)cc2c1 | 23.5 |
